# Screening data deposited in PubChem by University of Kansas High Throughput Screening Laboratory.
# Only a selection was taken, and hits are over-represented in it overall.
# Pf apPOL inh: Pf-apPOL DNA polymerase inhibition; Recombinant Pf-apPOL, molecular beacon fluorescence, 1.5 h; inhibition, % at 10 µM; 210,000 tested, 0.25% active
# mHTT-CaM PPI inh: disrupts binding of mutant huntingtin to calmodulin; inhibition, % at 15 µM; 190,000 tested, 3.6% active; P42858; AlphaScreen His-mHTT/GST-CaM binding, luminescence;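 also: 0% = both proteins with DMSO and 100% = one protein alone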
# Numbers without * were called inactive; · = not tested or not shown. Rule as the data show it: active = inhibition above about 50%; inactive = the rest.
SMILES,Pf apPOL inh,mHTT-CaM PPI inh
CCc1ccc(S(=O)(=O)N=C2C=CC(=O)C(Br)=C2)cc1,-3,72*
O=C(c1ccc(F)cc1)N1CCC(CCNS(=O)(=O)c2cccc3nsnc23)CC1,-1,42
CC1CCN(S(=O)(=O)c2ccc3[nH]c(=O)cc(C(=O)NCc4ccccn4)c3c2)CC1,-6,-12
Cc1ccn2c(NC(=O)C3CCCC3)c(-c3ccccc3)nc2c1,2,36
CC1Cc2nc(SCC(=O)c3ccc(Cl)cc3)n(Cc3ccccc3)c(=O)c2S1 (stereo unspecified),7,19
COc1cc(OC)c(C2N(c3ccc(Cl)c(Cl)c3)C(=O)C3CCCN32)cc1OC (stereo unspecified),-1,98*
Cc1[nH]c2ccccc2c1C=Nc1c(-c2ccco2)nc2ccccn12,-3,91*
COc1ccc(OC)c(NS(=O)(=O)c2ccc3[nH]c4c(c3c2)CCCC4)c1,-1,71*
COc1cccc(CNC(=O)N2CCCCC2c2nncn2C)c1 (stereo unspecified),-4,-1
COc1ccc(C(=O)N(C)CC23CCCC2N(C)C(=O)CC3)cc1F (stereo unspecified),-2,-4
COc1ccc(S(N)(=O)=O)cc1,-4,-2
O=[N+]([O-])c1ccccc1-c1nc(-c2cccnc2)no1,-7,3
COc1ccc(N(CC(=O)Nc2cccc([N+](=O)[O-])c2)S(C)(=O)=O)cc1OC,2,3
Oc1ccc(-c2csc(Nc3ccccn3)n2)c(O)c1,2,96*
N#Cc1nc(COc2ccc(Br)cc2)oc1N1CCC(C(N)=O)CC1,-1,23
COc1cccc(NC(=O)N2CC(c3nc(C)no3)C3(CCOCC3)C2)c1 (stereo unspecified),-2,2
Cc1ccccc1OCC(=O)N1CCN(C2=CC3=NC(C)CN3C=N2)CC1 (stereo unspecified),-6,91*
O=Cc1cc(Cc2ccccc2)cc([N+](=O)[O-])c1O,-1,100*
CN(C)c1ccc(Nc2nc(-c3cccnc3)cs2)cc1,-8,6
CCN(CC)C(=O)CC[C@H]1CC[C@]2(CCCN(S(=O)(=O)c3ccccc3)C2)O1,-6,98*
Cn1c(CN2CCN(C(=O)c3ccc(Br)o3)CC2)nc2ccccc21,-4,-3
COc1ccccc1N1CCN(C(=O)c2ccc(-c3cccnc3)nc2)CC1,-2,4
O=C(Cc1ccc(F)cc1)Nc1ccccc1NC(=O)c1ccco1,-2,-15
Cc1ccccc1N1CCC(C(=O)NC(C)c2ccccc2)C1=O (stereo unspecified),-4,-1
Cc1ccc(Cl)cc1NC(=O)c1cccc(I)c1,-7,-7
SMILES,Pf apPOL inh,mHTT-CaM PPI inh
Cc1ccc(OC(=O)OCC(C)C)c(Br)c1,4,-18
COc1ccc(C2CC(=O)C3=C(C2)Nc2ccccc2NC3c2ccc(C(F)(F)F)cc2)cc1 (stereo unspecified),2,53*
CCCC(=O)NC(c1ccc(OC)c(OC)c1)c1cc(Cl)c2cccnc2c1O (stereo unspecified),-50,25
Cc1cccc(N=Cc2cc(Cl)cc(Cl)c2O)c1C,6,·
CCCOc1ccc(C(=O)Nc2ccccc2C)cc1,90*,-7
COc1ccc(-n2nc(C(=O)NCC(=O)NCc3ccccc3)c3ccccc3c2=O)cc1Cl,-6,98*
CC(=O)N(C1=C(N(C)C)C(=O)c2ccccc2C1=O)c1cccc(Cl)c1,-7,18
O=C(NNc1ccccc1C(F)(F)F)c1cc2ccccc2s1,-3,·
C=C(C)COc1ccc2c(C)c(-c3ccccc3)c(=O)oc2c1,1,-9
Cc1cccc(OCC(=O)Nc2ccc(Nc3ccccc3)cc2)c1,1,74*
OC(C#CC(O)(c1ccccc1)c1ccccc1)c1cccnc1 (stereo unspecified),-15,-6
COCCn1cc2c3c(cccc31)CN(C(=O)c1ccccc1OC)CC2,-4,52*
CCN1C(=O)c2cccc3c(NC(=O)CS(=O)(=O)Cc4ccccc4)ccc1c23,-7,23
CC(C)(C)[C@@H]1CCC(=O)N(CC[C@H](Sc2ccccc2)c2ccccc2)CC1,-1,-6
COc1ccc2c(C)nc(Nc3nc4ccccc4c(=O)[nH]3)nc2c1,-4,1
O=C(Nc1sc2c(c1C(=O)Nc1ccc(Br)cc1)CCCCC2)c1cccnc1,6,3
CN1c2ccc(F)cc2C(=O)NC12CCN(C(=O)c1ccccc1)CC2,-4,4
CC1(C)Nc2ccccc2-c2c1ssc2=Nc1cccc(Cl)c1,·,69*
Cc1cc2c(c(C)c1Cl)[C@H](c1ccc3c(c1)OCO3)C[C@@H](c1ccccc1)O2,-7,10
CN(C)S(=O)(=O)N(C)CC12CC3CC(CC(C3)C1)C2,·,-12
O=C(O)c1ccccc1-c1ccc(/C=C/c2cc(C(F)(F)F)[nH]c(=O)n2)o1,-5,3
CC(=O)N(c1ccccc1)C1CC(C)N(C(=O)C(C)C)c2ccccc21 (stereo unspecified),-1,1
CNC(=O)C1CC(=O)N(c2ccccc2C)C1 (stereo unspecified),1,1
Nc1ccc2cc(Br)c3ccccc3c2c1,·,59*
O=C(NCc1cc(F)cc(F)c1)C1CCCN(c2cnn(Cc3ccccc3)c(=O)c2)C1 (stereo unspecified),3,1
SMILES,Pf apPOL inh,mHTT-CaM PPI inh
Cc1ccc(C(=O)NCc2ccncc2)cc1Cl,-10,-8
COc1ccc(SCC(=O)Nc2nc(-c3cccc([N+](=O)[O-])c3)cs2)cc1,-7,-15
CC(C)C(=O)NCC(c1ccc(N(C)C)cc1)N1CCN(c2ccc(F)cc2)CC1 (stereo unspecified),-7,18
COc1cccc(N(C(C)=O)C2=C(N3CCCC3)C(=O)c3ccccc3C2=O)c1,-12,99*
CCOc1ccc(C(=O)N2CCc3cc(OC)c(OC)cc3C2COc2ccccc2OC)cc1 (stereo unspecified),1,73*
COc1ccc(-c2nnc(NC(=O)c3ccc(OC)c(OC)c3)o2)cc1,-7,50*
COc1cccc(C2Nc3ccccc3NC3=C2C(=O)CC(c2ccc(Cl)cc2)C3)c1OC (stereo unspecified),5,80*
COc1ccc(O)c(C2=Nc3ccccc3N=C(c3cccc([N+](=O)[O-])c3)C2)c1,-2,57*
CCOc1ccc(NC(=O)N2CCC(n3c(-c4ccco4)nc4cccnc43)C2)cc1 (stereo unspecified),0,9
O=C1CCC[C@@H]2Cc3[nH]c4ccccc4c3[C@@H]3CCN1[C@H]23,-9,9
CCOc1cc(/C=C2\C(=O)ON=C2C)cc(Br)c1OCc1ccc(F)cc1,-4,75*
CN1C(=O)C(O)(CC(=O)c2ccccn2)c2cc(Br)ccc21 (stereo unspecified),-6,2
Cc1nc(-c2ccncc2)nc2c1CCC(=O)N2CCC1=CCCCC1,6,13
Cc1nc2cc(N=Cc3ccccc3O)ccc2n1C,19,8
O=c1[nH]c2ccc(Br)cc2c(-c2ccccc2)c1CN1CCCCC1,-3,100*
O=C1[C@H](Cc2ccccc2)NCCCC[C@H](c2ccc(Cl)cc2)N1Cc1ccc(Cl)cc1,-6,11
